The record followed here is PubChem BioAssay AID624330 (Southern Research Specialized Biocontainment Screening …, 2012).

The structures appear in SMILES notation. About 2,100 (0.62%) of roughly 340,000 compounds were called active.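 The calls were made as follows: active = first-screen hits whose inhibition reached a set limit at any dose in the follow-up dose series; inconclusive = inhibition above the set first-screen limit but never retested; inactive = the rest.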 These entries were drawn from the full list. Measured potencies and affinities stand elsewhere.

Rac GTPase-activating protein 1 (Homo sapiens), sequence (Q9H0H5 whole entry, looked up): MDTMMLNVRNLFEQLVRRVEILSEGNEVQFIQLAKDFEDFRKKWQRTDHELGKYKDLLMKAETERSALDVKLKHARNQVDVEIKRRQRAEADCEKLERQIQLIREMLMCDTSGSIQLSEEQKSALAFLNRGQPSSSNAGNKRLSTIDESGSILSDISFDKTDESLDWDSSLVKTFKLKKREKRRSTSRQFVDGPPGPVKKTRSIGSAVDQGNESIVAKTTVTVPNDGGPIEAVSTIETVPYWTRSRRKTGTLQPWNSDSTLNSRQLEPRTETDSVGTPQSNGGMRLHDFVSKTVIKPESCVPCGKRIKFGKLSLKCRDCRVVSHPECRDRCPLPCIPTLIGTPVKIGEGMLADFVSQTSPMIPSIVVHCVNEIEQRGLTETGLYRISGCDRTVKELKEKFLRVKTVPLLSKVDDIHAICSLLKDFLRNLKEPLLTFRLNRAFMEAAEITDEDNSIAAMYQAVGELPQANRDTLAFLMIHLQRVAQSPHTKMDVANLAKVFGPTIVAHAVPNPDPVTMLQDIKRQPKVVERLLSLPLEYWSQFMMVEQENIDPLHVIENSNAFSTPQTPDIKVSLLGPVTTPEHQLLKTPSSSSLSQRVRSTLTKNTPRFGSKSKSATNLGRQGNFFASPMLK

This assay addresses Rac GTPase-activating protein 1 (Homo sapiens) (UniProt Q9H0H5). The assay can be described thus: blockers of MgcRacGAP-driven Rac1 GTP hydrolysis – biochemical, ADP Hunter fluorescence, primary and confirmatory, confirmation (AID 624330).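 Also: fluorescence reports GDP produced by GAP-driven GTP hydrolysis.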 To be noted: MgcRacGAP-stimulated Rac1 GTP hydrolysis, at 30 µM, active compounds read high, GST-tagged Rac1 F28L mutant substrate.
What is called inhibition is the drop in the measured response relative to a control, in per cent. Turning to `Cc1noc(C)c1COC(=O)c1ccccc1Sc1ccccc1C#N`, the inhibition is 3.85% (inactive). Consider `CCOc1ccc(CCN2C(=S)N([C@@H](CC(C)C)CN3CCCC3CN3C(=S)NC[C@@H]3Cc3ccc(O)cc3)C[C@@H]2Cc2ccc(O)cc2)cc1` (stereo not given in full), for which the inhibition is 10.2% (inactive). The result for `O=C(OC(C(=O)NCc1ccccc1)c1ccccc1)c1ccco1` (stereo not given) reads 5.58% (inactive); that for `Cc1cccn2cc(CNS(=O)(=O)c3cccc(F)c3)nc12`, 7.85% (inactive); that for `O=C(CCc1nc2ccccc2[nH]1)N1CCN(C(=O)c2ccco2)CC1`, -2.14% (inactive).

Take `CCC(C)[C@H](NC(=O)NCc1ccc(OC)c(OC)c1)C(=O)O` (stereo not given in full): the inhibition was 11.4% (inactive). For the molecule `Cc1ccc2nc(SCc3nnc(-c4ccccc4)o3)[nH]c2c1`, the inhibition was 12.2% (inactive). On to `CCOC(=O)C1(Cc2ccccc2C)CCCN(C(=O)c2ccc3nccnc3c2)C1` (stereo not given), for which the inhibition was 7.5% (inactive).

Turning to `CCN(c1ccccc1)S(=O)(=O)c1ccc(C(=O)NCCCN2CCOCC2)cc1`, the inhibition is 8.29% (inactive). Take `O=C(NNC(=O)c1ccccc1[N+](=O)[O-])c1ccc(NC(=O)c2ccccc2)cc1`: the inhibition is 12.4% (inactive). The figure for `O=C(N/C=C\n1cnc2cc(C(F)(F)F)ccc21)c1ccc([N+](=O)[O-])cc1` is 6.01% (inactive); for `CS(=O)(=O)c1ccc(Cl)c(NC(=O)CN2CCN(C(=O)c3cccs3)CC2)c1` it is 3.52% (inactive).

`c1ccc(N2CCN(c3nc4ccccc4n4nnnc34)CC2)cc1`: the inhibition is 2.04% (inactive). The figure for `O=C(NCc1cccc(F)c1)C1CCC(=O)N(CCc2cccc(F)c2)C1` (stereo not given) is 0.03% (inactive); for `COc1cccc(C(CC(=O)NCc2ccco2)NS(=O)(=O)c2ccc(C)cc2)c1OC` (stereo not given) it is 2.02% (inactive). As for `O=C(COC(=O)c1ccccc1C(=O)c1ccc(Cl)cc1)NCC1CCCO1` (stereo not given), the inhibition was 3.71% (inactive). As to `COc1ccccc1CN1CCSCC1`, the inhibition was 23.4% (inactive). For the molecule `COc1ccc(S(=O)(=O)N2CCN(Cc3ccccc3OC)CC2)cc1`, the inhibition was 11.4% (inactive). The result for `O=C(Nc1ccccc1)Nc1nncs1` reads 9.87% (inactive); that for `O=c1[nH]n(-c2ccc(Cl)cc2)c2ncccc12`, 31.6% (inactive); that for `O=c1[nH]n(-c2ccc(F)cc2)c2ncccc12`, 15.2% (inactive). For `Cc1cs/c(=N\N=C\c2ccccc2)n1Cc1ccco1`, the inhibition was 7.87% (inactive). The figure for `CC(C)=N/N=c1\scc(C)n1Cc1ccco1` is 6.39% (inactive). Consider `C[C@H](CO)N1C[C@H](C)[C@@H](CN(C)C(=O)Nc2ccc(C(F)(F)F)cc2)Oc2c(NC(=O)CCC(F)(F)F)cccc2C1=O`, for which the inhibition is 3.3% (inactive).

For `Cc1cccc(C(=O)c2cn[nH]c2-c2ccc(C)cc2O)c1`, the inhibition was 4.53% (inactive). On to `Cc1ccc(CNC(=O)C(=O)NCCC2CCCCN2S(=O)(=O)c2ccccc2)cc1` (stereo not given), for which the inhibition was 9.49% (inactive). The figure for `Cc1ccccc1CNC(=O)CCn1nc(C)c2c(C)n(-c3ccccc3)nc2c1=O` is 13.3% (inactive); for `CCCC(=O)NC(=S)Nc1ccccc1F` it is 5.15% (inactive); for `O=C(NC(=S)Nc1cccc2ncccc12)c1ccco1` it is -0.13% (inactive). The figure for `O=C(NC(=S)Nc1cccc2cc(O)ccc12)c1ccco1` is 23.9% (inactive); for `O=C(COc1ccccc1)NC(=S)Nc1cccc2c(O)cccc12` it is 17.9% (inactive); for `CCc1noc(C)c1C(=O)Nc1cccc2ncccc12` it is 3.52% (inactive). For the molecule `O=C(COC(=O)Cc1ccc(Cl)cc1)NCc1cccs1`, the inhibition is 6.22% (inactive). The figure for `COC(=O)c1ccccc1COn1c(=O)c(C)[n+]([O-])c2ccccc21` is 6.87% (inactive). The figure for `COc1ccc(N2CCc3c(C)nc(SC)nc32)cc1` is 2.67% (inactive). For `CSc1nc(C)c2c(n1)N(c1ccc(F)cc1)CC2`, the inhibition was 11.7% (inactive). The figure for `Cc1ccc(Cl)cc1N1CCN(S(=O)(=O)N2CCCCC2)CC1` is 8.42% (inactive); for `CN(c1ccccc1)S(=O)(=O)c1cccc(C(=O)NCc2ccccc2)c1` it is 5.13% (inactive).

Turning to `CN(C)S(=O)(=O)c1cccc(C(=O)NCCc2ccccc2)c1`, the inhibition was 10.5% (inactive). The result for `CC(C)(C)NC(=O)C(c1ccccn1)N(C(=O)c1csnn1)C1CCCCC1` (stereo not given) reads 2.75% (inactive); that for `CCOC(=O)C1(Cc2ccccc2)CCN(Cc2csc(C(C)=O)c2)CC1`, 3.47% (inactive). The figure for `CC(=O)Nc1ccc(NC(=O)CC(c2ccccc2)c2ccccc2)cc1` is 11.3% (inactive). Take `CC(=O)c1ccc(NC(=O)CCCC(=O)c2ccccc2)cc1`: the inhibition was 8.95% (inactive). Regarding `O=C(CCCC(=O)c1ccccc1)Nc1ccc(F)cc1`, the inhibition was 4.81% (inactive). The result for `O=C(CC(c1ccccc1)c1ccccc1)Nc1ccc(C(=O)O)cc1` reads 13.2% (inactive); that for `Cc1c(OCC(=O)N[C@@H](CSCc2ccccc2)C(=O)O)ccc2c3c(c(=O)oc12)CCC3`, 4.52% (inactive). Consider `CC(=O)c1cccc(-c2ccc3c(=O)[nH]c(Nc4ccccc4)cc3c2)c1`, for which the inhibition is 0.61% (inactive). The figure for `COc1cc(-c2cc(-c3ccccc3)nc(SCC(=O)Nc3nccs3)c2C#N)cc(OC)c1OC` is -0.01% (inactive); for `CCS(=O)(=O)Nc1cccc(C2=NN(S(=O)(=O)c3ccc(C)cc3)C(c3cccs3)C2)c1` (stereo not given) it is -1.77% (inactive). The figure for `CN1OC[C@@H]2CN(C(=O)CCc3ccccc3)[C@H](c3cccc(-c4ccc(C#N)cc4)c3)C[C@@H]21` is 4.81% (inactive). The result for `O=C(N1CCOCC1)N1CCN(C(c2ccccc2)c2ccccc2)CC1` reads 5.11% (inactive); that for `CC(C)Cc1nc(SCC(=O)NCC2CCCO2)c2c(=O)n(C)c(=O)n(C)c2n1` (stereo not given), 5.52% (inactive). On to `Cc1ccc(S(=O)(=O)N2CCN(CC(=O)N3CCOCC3)CC2)cc1`, for which the inhibition was 6.79% (inactive).

As to `Cc1ccc(N2CCN(S(=O)(=O)c3ccc(C)cc3)CC2)cc1`, the inhibition was 8.85% (inactive). The result for `Cc1cc(C)c(C)c(S(=O)(=O)N2CCN(c3ccccn3)CC2)c1C` reads 6.39% (inactive); that for `Cc1cc(C)c(C)c(S(=O)(=O)N2CCC(C(=O)N3CCN(c4ccc(F)cc4)CC3)CC2)c1C`, 3.44% (inactive). The result for `Cc1cc(C)c(C)c(S(=O)(=O)N2CCN(C)CC2)c1C` reads 9.5% (inactive); that for `CC(=O)c1ccc(N2CCN(S(=O)(=O)c3ccc4ccccc4c3)CC2)cc1`, 1.69% (inactive). The result for `COc1cccc(N2CCN(S(=O)(=O)c3ccc4ccccc4c3)CC2)c1` reads -3.05% (inactive); that for `Cc1ccc(C(=O)O)cc1S(=O)(=O)N1CCC(C(=O)O)CC1`, 3.35% (inactive).
